# Compound activity (PubChem BioAssay)
# SMARCA2 act – SMARCA2 (BRM) function activators, primary screen, cell-based, luminescence, high throughput | MG213 cells, MMTV-luciferase reporter, dexamethasone, overnight | activation, % at 9.1 µM | 370,000 tested, 1% active; in the data active = activation above about 7.8%;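 note: 0% = vehicle wells and 100% = reference activator wells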
# HIF act – HIF pathway transcriptional activators, primary screen, cell-based, U2OS HRE-luciferase, luminescence. U2OS HRE-luciferase reporter; normalized: DMSO 0%, desferrioxamine 100%. activation, % at 7.5 µM (by protocol). 300,000 tested, 0.32% active. AID 1910, 2009;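 active = mean activation of at least 10% of the iron chelator positive control signal, with at least half of replicates also reaching 10%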
# Hsp70 act – Hsp70 transcriptional activators, primary screen, cell-based, HeLa, Hsp70 promoter luciferase, luminescence, 10 µM. activation, % at 10 µM. 200,000 tested, 0.04% active. HeLa Hsp70 promoter luciferase reporter; scaled: vehicle 0, proteasome-inhibitor control 100%;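 active = activation above the mean across all tested compounds plus 3 SD, cutoff set per campaign, cut at about 5.5% in these data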;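 note: 100% = MG132 at 30 µM as the positive control and 0% = DMSO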
# GalR3 antag – GalR3 antagonists in HEK293 cells, primary screen, cell-based, fluorescence readout | inhibition, % at 3 µM | AID 651719, 2012 | 360,000 tested, 0.44% active | Galanin receptor type 3 (Homo sapiens), O60755 | HEK293 GalR3-CNG cAMP membrane potential fluorescence; galR3 body fused to GalR1 C-terminus;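 active = inhibition above the screen-wide average plus 3 SD, cut at about 13% in these data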;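 note: forskolin and galanin both at EC90 stimulate the cells; cAMP rise reported by CNG channel membrane potential dye signal; 0% = forskolin plus galanin with DMSO and 100% = forskolin alone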
# Target sequence (O60755 1-299 limits assumed): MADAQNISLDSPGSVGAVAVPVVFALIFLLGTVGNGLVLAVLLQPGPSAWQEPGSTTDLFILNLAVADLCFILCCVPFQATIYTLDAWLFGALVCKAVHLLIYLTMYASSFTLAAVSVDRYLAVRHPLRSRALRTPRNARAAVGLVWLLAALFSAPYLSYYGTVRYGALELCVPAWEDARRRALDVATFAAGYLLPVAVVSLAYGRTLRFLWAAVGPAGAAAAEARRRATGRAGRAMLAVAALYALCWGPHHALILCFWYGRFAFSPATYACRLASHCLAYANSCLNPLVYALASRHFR
# FXN GAA850 act – FXN promoter activators, primary screen, cell-based, luciferase luminescence, HEK293 lucGAA850; 360,000 tested, 0.56% active; HEK293 lucGAA850 FXN promoter luciferase reporter, 24 h; percent of 10 µM SAHA response; activation, % at 6 µM;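 active = activation above the average of all compounds screened plus 3 SD, cutoff fixed separately per campaign, cut at about 7.5% in these data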;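 note: 0% = DMSO wells and 100% = 10 µM SAHA wells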
# Starred values were filed as active, the others as inactive; nt = not tested or not shown. Rows were chosen to be rich in hits. Some 2.2% of all compounds tested hit in one or more screens of this group.
SMILES,SMARCA2 act,HIF act,Hsp70 act,GalR3 antag,FXN GAA850 act
CCC(CC)NC(=O)CO/N=C/c1ccc(Cl)cc1Cl,7.9*,-0.6,-0.5,-3.7,-1.1
O=C(CCc1nnc(CCCc2ccccc2)o1)NCCc1ccco1,7.8*,1.0,0.0,-2.0,4.7
COc1cccc(/C=N/NC(=O)c2c(-c3ccccc3)noc2C)c1O,-1.6,1.3,-0.2,1.9,-6.5
CNC(C)C#Cc1ccc2oc3cccc(OC)c3c(=O)c2c1 (stereo not given),7.1,4.4,nt,-10.9,7.8*
CCN(CC)C(=O)CC[C@@H]1CC[C@]2(CCCN(S(=O)(=O)c3ccccc3)C2)O1,-4.2,nt,nt,nt,nt
CCOc1cc(/C=N/NC(=O)c2c(-c3ccccc3)noc2C)ccc1O,-3.2,100.4*,0.2,-3.9,0.2
COC(=O)[C@]12C[C@H](CC(=O)NCC3CCCCC3)C(=O)N(Cc3ccc(Cl)cc3Cl)C1=C[C@H](COCc1ccccc1)O[C@@H]2C,-2.9,nt,nt,nt,nt
Oc1ccccc1/C=N/Nc1nccnc1Cl,0.8,126.6*,-0.2,-5.3,-9.9
O=C(NC1CCCCN(Cc2ccc(Cl)cc2)C1=O)C(c1ccccc1)c1ccccc1 (stereo not given),-0.1,nt,nt,nt,nt
CCCCOC(=O)NC(NCC(O)c1ccccc1)(C(F)(F)F)C(F)(F)F (stereo not given),-2.3,0.1,-0.3,1.4,-0.5
CCCCOCCCNC(=O)C[C@H]1C[C@@]2(C(=O)OC)C(=C[C@H](C(C)(C)C)O[C@@H]2C)N(Cc2ccc(Cl)cc2Cl)C1=O,-1.8,nt,nt,nt,nt
CCOC(=O)[C@]12CCCCC/C=C\1N(Cc1ccc(OC)cc1)C(=O)[C@H]2CC(=O)NCc1cccs1,-3.4,nt,nt,nt,nt
CC(=O)c1c(C)oc2c1cc(O)c1ccccc12,-2.7,0.7,nt,-5.1,2.0
COc1cc(-c2nc(-c3ccc(NC(=O)c4ccc5c(c4)OCO5)cc3)no2)cc(OC)c1OC,8.0*,-1.2,0.0,-2.2,0.3
COc1ccc(C2=NN(S(C)(=O)=O)C(c3ccc4nccnc4c3)C2)cc1 (stereo not given),3.8,3.5,-0.1,-1.0,3.6
COC(=O)[C@H]1C[C@@]2(n3ccc4ccccc43)c3ccccc3N(S(=O)(=O)c3ccccc3)[C@H]2N1,-3.6,nt,nt,nt,nt
Cc1ccc(C)c(OCC(=O)O/N=C(\N)c2cccc([N+](=O)[O-])c2)c1,-4.6,113.7*,nt,1.6,0.3
O=S(=O)(c1cccc2cccnc12)N1CCc2ccccc21,2.5,-0.1,-0.1,-7.3,0.3
Cc1ccc2[nH]cc(CCNC(=O)c3ccc4c(c3)OCO4)c2c1,-0.9,-2.0,nt,-3.5,-1.4
CN(Cc1ccccc1)C(=O)OCc1cn(Cc2ccccc2)nn1,-1.9,nt,nt,nt,nt
Cc1ccc(OCc2nc(-c3cccs3)no2)c([N+](=O)[O-])c1,7.9*,-1.8,0.1,-2.1,1.7
COc1cccc(CNC(=O)CCCn2c(=S)[nH]c3cc4c(cc3c2=O)OCO4)c1,3.2,28.8*,nt,-5.6,0.4
O=C(CN1C(=O)S/C(=C/c2cccn2-c2ccc(O)cc2)C1=O)N1CCCC1,0.1,-1.7,nt,-9.4,0.8
Brc1ccc(N/N=C(/N=Nc2nn[nH]n2)c2ccccc2)cc1,-6.5,83.6*,-0.3,-6.6,-4.0
N#CC1=C(S)N(c2ccccc2)C(c2cccs2)NC1=O (stereo not given),1.4,0.1,-0.3,-10.8,-1.8
SMILES,SMARCA2 act,HIF act,Hsp70 act,GalR3 antag,FXN GAA850 act
COc1cccc(/C=N/Nc2cc(-n3nc(C)cc3-c3ccccc3)ncn2)c1O,-1.1,51.8*,-0.5,-10.8,-5.7
Cc1cccc(OC[C@@H](O)CN2CCC(C(O)(c3ccccc3)c3ccccc3)CC2)c1,-3.2,nt,nt,nt,nt
Cc1ccn2c(Nc3ccccc3C)c(-c3ccccn3)nc2c1,-3.7,12.4*,0.0,-4.2,-1.4
COc1cc2c3nnc(-c4ccc(F)cc4)c-3cn(Cc3ccc(F)cc3)c2cc1OC,4.7,-0.9,-0.1,0.4,0.2
COC(=O)c1ccc2nc(-c3ccc(C)cc3)c(Cc3cccc(F)c3)n2c1,7.9*,nt,nt,-13.0,nt
Cc1ccc(NC(=O)Nc2ccc3c(c2)OCO3)nc1,5.9,2.1,-0.1,-5.8,1.9
CCOC(=O)N1CCN(C(=O)C2CCCN(Cc3nc(-c4ccc(Cl)cc4)oc3C)C2)CC1 (stereo not given),-3.1,0.4,-0.6,82.0*,-4.0
CCCn1c(/C=N/Nc2nc3ccccc3[nH]2)nc2ccccc21,4.0,nt,0.0,-5.7,5.1
O=C(Nc1ccc(Br)cc1)c1ccc(F)c(S(=O)(=O)NCc2cccs2)c1,-6.4,-1.4,-0.6,108.8*,-5.9
CSc1oc(-c2ccco2)nc1S(=O)(=O)c1ccc(F)cc1,-0.3,-0.2,-0.2,nt,1.1
COC(=O)/C(=C(/F)SCC(C)=O)C(F)(F)F,nt,91.0*,-0.1,nt,nt
C[C@H](O)[C@@H]1C(=O)N2CCc3c([nH]c4c(-c5ccc6c(c5)OCO6)cccc34)[C@@H]2C[C@@H]1N(C)C(=O)c1ccccc1F,-4.2,nt,nt,nt,nt
Cc1ccccc1Nc1c(-c2ccccn2)nc2ccccn12,-3.6,12.8*,-0.2,-4.1,-7.1
Cc1cc(C(=O)N/N=C/c2cc(N=Nc3ccccc3)ccc2O)n[nH]1,nt,18.7*,-0.5,nt,-1.9
O=C(N/N=C/c1cc([N+](=O)[O-])ccc1O)c1cc(-c2ccccc2)nc2ccccc12,-0.7,19.8*,-0.3,-3.1,0.5
CCOc1ccc(C(=O)N/N=C/c2cccc3cccnc23)cc1,-0.2,1.3,-0.4,-1.0,-0.3
CCC(=O)NC1=C(Cl)C(=O)C(NC(=O)CC)=C(Cl)C1=O,8.6*,nt,nt,-13.7,0.2
COc1cccc(/C=N/Nc2nc3ccccc3[nH]2)c1OC,5.4,4.6,nt,-2.2,3.8
Cc1ccc(-n2ncc3c2CCCC3NC(=O)c2ccoc2)cc1C (stereo not given),1.7,-0.3,nt,-4.3,-1.3
CCOC(=O)[C@@]12CCCC3=C1N(CCC3)C(=O)[C@H]2CC(=O)N1CCCC1,-2.0,nt,nt,nt,nt
CC(C)Oc1cccc(-c2cc(C(=O)NN3CCOCC3)c3ccccc3n2)c1,4.5,0.9,nt,-1.0,0.3
O=C(N/N=C/c1ccc[nH]1)c1ccc([N+](=O)[O-])cc1,7.9*,0.6,-0.2,-4.8,3.3
CCCCc1ccc(N/C(N)=N/c2nc(C)cc(C)n2)cc1,-3.0,0.1,nt,40.7*,-3.4
CCOc1ccc(-n2c(SC/C=C/c3ccccc3)nnc2-c2cccs2)cc1,-3.3,nt,nt,nt,nt
O=C(O)COc1ccccc1/C=C1\C(=O)Nc2ccc(Br)cc21,-0.9,-0.7,nt,-8.4,0.5
O=C(NCc1ccccc1)C(=O)c1cn(CC(=O)N2CCOCC2)c2ccccc12,-0.5,196.9*,nt,1.9,0.7
CN(C)C=NC(=O)c1cn(-c2ccc(F)cc2)c(=O)c2ccccc12,-0.4,57.9*,0.2,-4.6,0.1
Cc1cc(C)c(C(=O)NC2CCCc3c2cnn3-c2cccc(C)c2C)o1 (stereo not given),-4.0,-0.4,nt,-6.0,-4.6
CCN(Cc1ccccc1)C(=O)CCNS(=O)(=O)c1ccc2c(c1)CC(C)N2C(C)=O (stereo not given),-2.0,69.4*,nt,1.7,0.9
Cc1nnc(NCc2ccco2)s1,0.2,0.5,0.0,-4.0,-0.1
